In PubChem BioAssay (NCI):
Compounds without any hit were thinned out: in the full panel of roughly 83,000, 20% have a hit.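 Plates (96-well) were seeded with cells, treated with compound at one concentration, and incubated for 48 hours before percent growth was determined.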

How the values were obtained:
Test in all cases: NCI-60 one-dose screen, 48 h (100 = growth as untreated, 0 = no growth, -100 = all killed); active = growth percent below 10; inactive = the rest
SK-MEL-2 melanoma = settings: 10 µM unless noted
EKVX NSCLC = settings: 10 µM unless noted
UO-31 renal = settings: 10 µM unless noted
TK-10 renal = settings: 10 µM unless noted
ACHN renal = settings: 10 µM unless noted
CAKI-1 renal = settings: 10 µM unless noted
A498 renal = settings: 10 µM unless noted
CCRF-CEM leukemia = settings: 10 µM unless noted
MOLT-4 leukemia = settings: 10 µM unless noted
SR leukemia = settings: 10 µM unless noted
RPMI-8226 leukemia = settings: 10 µM unless noted
OVCAR-8 ovarian = settings: 10 µM unless noted
OVCAR-5 ovarian = settings: 10 µM unless noted
OVCAR-4 ovarian = settings: 10 µM unless noted
SK-OV-3 ovarian = settings: 10 µM unless noted
IGROV1 ovarian = settings: 10 µM unless noted
OVCAR-3 ovarian = settings: 10 µM unless noted
HS 578T breast = settings: 10 µM
NCI/ADR-RES ovarian = settings: 10 µM unless noted
SN12C renal = settings: 10 µM unless noted

Measured: growth

CN(C)c1ccc(/C=N/Nc2nnc3n2N=C(c2ccc(Cl)cc2)CS3)cc1
inactive: SK-MEL-2 melanoma 97.5% | EKVX NSCLC 89% | UO-31 renal 74.9% | TK-10 renal 92.9% | ACHN renal 99.5% | CAKI-1 renal 96.8% | A498 renal 85.6% | CCRF-CEM leukemia 86.8% | MOLT-4 leukemia 66.6% | SR leukemia 94.1% | RPMI-8226 leukemia 82.5% | OVCAR-8 ovarian 96.5% | OVCAR-5 ovarian 108% | OVCAR-4 ovarian 98.8% | SK-OV-3 ovarian 108% | IGROV1 ovarian 84.4% | OVCAR-3 ovarian 102% | HS 578T breast 92% | NCI/ADR-RES ovarian 94%

CCc1ccc(Nc2cc(C)c3ccc(O)cc3n2)cc1
inactive: SK-MEL-2 melanoma 85% | SN12C renal 77% | UO-31 renal 44.1% | TK-10 renal 74.1% | ACHN renal 73.8% | CAKI-1 renal 53% | A498 renal 93.7% | CCRF-CEM leukemia 68.9% | MOLT-4 leukemia 62.9% | SR leukemia 43.9% | RPMI-8226 leukemia 29.9% | OVCAR-8 ovarian 80% | OVCAR-5 ovarian 83.7% | OVCAR-4 ovarian 75.7% | SK-OV-3 ovarian 90.1% | IGROV1 ovarian 53.8% | OVCAR-3 ovarian 81% | HS 578T breast 87.6%

C/C(=N\OC(=O)Nc1ccccc1)c1ccccc1
inactive: SK-MEL-2 melanoma 111% | SN12C renal 94.8% | UO-31 renal 88.7% | TK-10 renal 115% | ACHN renal 106% | CAKI-1 renal 114% | A498 renal 39.4% | CCRF-CEM leukemia 99.1% | MOLT-4 leukemia 94% | SR leukemia 81.5% | RPMI-8226 leukemia 99.1% | OVCAR-8 ovarian 106% | OVCAR-5 ovarian 98.4% | OVCAR-4 ovarian 92.9% | SK-OV-3 ovarian 115% | IGROV1 ovarian 106% | OVCAR-3 ovarian 108% | HS 578T breast 85.1% | NCI/ADR-RES ovarian 107%
